Screening data: PubChem BioAssay, several laboratories
TNF death inh – inhibitors of TNF-alpha triggered necroptosis, primary screen, cell-based, Jurkat FADD-/-, single concentration | 0.068% of 220,000 active | Jurkat FADD-/- TNF necroptosis rescue, ATP luminescence, 24 h; 0 = TNF only, 100 = no-TNF cells | activation (protection from cell death), % at 10 µM;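 active = activation, meaning protection from cell death, of at least 50% relative to plate controls; inactive = activation below 50%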;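 note: necroptosis triggered by 40 ng/mL TNF-alpha added together with compound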
14-3-3 Bad PPI – inhibitors of 14-3-3 zeta/Bad binding, primary screen, biochemical, TR-FRET, bovine 14-3-3 zeta. 14-3-3 protein zeta/delta (Bos taurus), P63103. TR-FRET 14-3-3zeta/Dy647-pBad peptide displacement, 1 h. inhibition, % at 21.7 µM. 0.71% of 220,000 active. AID 781, 2007;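 active = inhibition above about 70%, limit read from the data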
Target sequence (P63103 whole entry, looked up): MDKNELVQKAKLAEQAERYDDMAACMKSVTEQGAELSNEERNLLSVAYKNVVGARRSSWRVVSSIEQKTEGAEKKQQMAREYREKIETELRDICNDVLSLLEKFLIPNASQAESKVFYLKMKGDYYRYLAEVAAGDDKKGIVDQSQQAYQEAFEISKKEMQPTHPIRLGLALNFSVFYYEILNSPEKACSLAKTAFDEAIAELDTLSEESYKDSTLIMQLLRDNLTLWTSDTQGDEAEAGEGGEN
m-calpain inh – inhibitors of pig calpain II, primary screen, biochemical, fluorogenic peptide substrate, 1536-well; AID 1236, 2008; inhibition, % at 16 µM; 0.37% of 220,000 active; purified calpain II, 30 min;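 active = inhibition above about 50%, limit read from the data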
ROMK primary – ROMK potassium channel modulators, primary screen, cell-based, thallium flux, MLSMR library; 2% of 130,000 active; B-score at 10 µM; Tet-inducible ROMK, thallium flux fluorescence; actives lie on both sides; AID 1918, 2009;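 active = signal ratio slope over the read window, or its plate-corrected B-score, at least 3 SD from the plate mean, either direction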;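 note: B-score of the F/F0 ratio slope over 7 to 12 s after thallium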
Target sequence (P48048 whole entry, looked up): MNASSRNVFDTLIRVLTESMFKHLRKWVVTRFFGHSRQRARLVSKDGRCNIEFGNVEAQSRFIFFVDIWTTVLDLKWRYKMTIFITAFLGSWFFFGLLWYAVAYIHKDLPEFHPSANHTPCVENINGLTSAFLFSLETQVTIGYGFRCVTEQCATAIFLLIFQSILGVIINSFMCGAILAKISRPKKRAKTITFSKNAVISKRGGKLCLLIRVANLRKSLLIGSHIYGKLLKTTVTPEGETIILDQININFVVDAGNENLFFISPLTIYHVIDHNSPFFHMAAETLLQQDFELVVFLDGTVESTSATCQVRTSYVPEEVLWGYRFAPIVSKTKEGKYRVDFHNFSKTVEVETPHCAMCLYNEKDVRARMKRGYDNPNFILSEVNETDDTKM
HMGR II inh – inhibitors of E. faecalis class II HMGR, primary screen, biochemical, Enterococcus faecalis; HMG-CoA reductase (Enterococcus faecalis, mvaE); purified E. faecalis HMGR, NADPH absorbance 340 nm kinetic; inhibition, % at 10 µM; 0.41% of 190,000 active;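 active = inhibition above a set limit, the median over all tested compounds plus 3 SD, cut at about 9.5% in these data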;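 note: enzyme runs in reverse so mevalonate oxidation gives rising NADPH absorbance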
zVAD death inh – inhibitors of zVAD-triggered necroptosis, primary screen, L929 cells. L929 zVAD necroptosis rescue, ATP luminescence, 24 h; with zVAD 60 µM. viability rescue, % at 10 µM. 0.38% of 220,000 active;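 active = activation, scaled between plate controls, above about 75%, limit read from the data; inactive = activation under that limit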
zVAD death conf – inhibitors of zVAD-triggered necroptosis in L929, confirmation, L929 cells, duplicate runs. shares compounds with zVAD death inh. L929 zVAD-induced necroptosis rescue, ATP luminescence, 24 h. activation (protection from necroptosis), % at 10 µM. 16% of 760 active;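 active = mean protection from necroptosis of at least 50% over duplicate tests; inactive = mean protection below 50%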
A number is an active result; n = inactive; x = not tested or not shown. Only some compounds are listed: those with a hit (about 3% of all), similar ones and a draw of the others.

SMILES	TNF death inh	14-3-3 Bad PPI	m-calpain inh	ROMK primary	HMGR II inh	zVAD death inh	zVAD death conf
O=C(O)c1cccc2c(/C=N/Nc3ccccn3)c[nH]c12	n	n	n	n	x	83.6	n
Cc1c(N2C(=O)c3ccccc3C2(O)c2ccccc2)c(=O)n(-c2ccccc2)n1C (centres undefined)	n	n	n	n	x	n	x
CSC1=C(C#N)C(c2ccccc2Cl)C(C(C)=O)=C(C)N1 (centres undefined)	n	n	n	n	n	n	x
COc1cc([N+](=O)[O-])ccc1NC(=O)COC(=O)c1ccc(NC(N)=O)cc1	n	n	n	x	x	78.4	n
O=C(O)c1ccc(Cl)c(S(=O)(=O)Nc2ccc3cn[nH]c3c2)c1	n	n	n	n	n	n	x
Cn1nnnc1SCCNCc1ccccc1F	n	n	n	x	n	n	x
CC(C)C(OC(=O)c1cccs1)C(=O)NCc1ccccc1 (centres undefined)	n	n	n	n	n	n	x
O=C(Cc1ccc(F)cc1)Nc1cccc(-c2ccc3nncn3n2)c1	n	n	n	n	n	89	n
CN1C(=O)C(O)(CC(=O)c2cccs2)c2ccccc21 (centres undefined)	n	n	n	n	n	n	x
NC(=O)C(C(=O)/C=C/c1ccc(Cl)cc1)=C1SCCS1	n	n	n	x	x	82	n
C=C1C(=O)O[C@@H]2[C@H]1[C@@H](OC(=O)/C(C)=C/C)C/C(C)=C\C(=O)/C=C(\C)[C@@H]2O	n	n	n	x	x	84	n
CC1(C(=O)NC(=S)N(CCC#N)c2ccccc2)CC1(Cl)Cl (centres undefined)	n	n	n	n	n	n	x
CN(C)S(=O)(=O)Oc1cccc(C(=O)Nc2ccccc2Cl)c1	n	n	n	x	n	n	x
COC(=O)CSc1nnc(COc2ccc([N+](=O)[O-])cc2)n1C	n	n	n	n	n	n	x
COc1ccc(-c2cnc(N)nc2-c2ccc(OC)cc2O)cc1	n	n	n	n	n	92.5	n
N#Cc1cccc(NC(=O)COc2ccc(-n3ccnc3)cc2)c1	n	n	n	n	n	77	68
O=C(CCSCc1ccccc1Cl)NC1CCCCC1	n	n	n	n	n	n	x
CC(=O)Nc1ccc(/C=N/Nc2nc3ccccc3[nH]2)cc1	n	n	n	x	n	88.4	n
COC(=O)c1sccc1NC(=S)N1C(C)CCCC1C (centres undefined)	n	n	n	n	n	n	x
COC(=O)C1=C(C)NC2=C(C(=O)CCC2)C1c1ccc(-c2ccsc2C(=O)OC)o1 (centres undefined)	n	n	n	x	x	n	x
CC1(Cc2ccc3c(c2)OCO3)NC(=O)NC1=O (centres undefined)	n	n	n	n	n	102	59
COc1ccc(S(=O)(=O)N2CCCN(Cc3cccc(F)c3)CC2)cc1	n	n	n	n	n	n	x
COc1ccc2nc(NC(=O)CCc3cc(OC)c(OC)c(OC)c3)sc2c1	n	n	n	n	n	87.7	n
CCc1cccc(C)c1NC(=S)N(CCOC)C(C)c1ccco1 (centres undefined)	n	n	n	x	x	n	x
Cc1nc2nc(SCC(=O)c3ccc([N+](=O)[O-])cc3)[nH]c2cc1Br	n	n	n	x	n	89.5	n
SMILES	TNF death inh	14-3-3 Bad PPI	m-calpain inh	ROMK primary	HMGR II inh	zVAD death inh	zVAD death conf
CC1CCc2c(C(=O)Nc3ccc(OC(F)(F)F)cc3)csc2C1 (centres undefined)	n	n	n	x	n	n	x
CC(C)(C)c1ccc(NC(=O)Nc2ccc(OCC(=O)N3CCOCC3)cc2)cc1	n	n	n	n	n	80.2	n
O=C(CSc1nnc(-c2ccccc2Br)o1)N1CCN(C(=O)c2ccco2)CC1	n	n	n	n	n	86.3	n
COc1cc([N+](=O)[O-])cc(/C=N/NC(=O)CSc2ccccn2)c1O	n	n	n	n	x	n	x
CCOC(=O)C1(CCc2ccccc2)CCN(Cc2ccc(OC)cc2)CC1	n	n	n	n	n	n	x
O=C(N/N=C/c1ccccc1)c1n[nH]c2c1CCCC2	n	n	n	n	n	82.6	n
CCC(=O)Nc1nc2ccc3nc(C)sc3c2s1	n	n	n	x	n	84.0	n
CN1CCN(c2ccccc2NC(=O)c2cc3ccccc3o2)CC1	n	n	n	x	n	77.6	n
Cc1csc(NC(=O)CSc2nsc(SCC(=O)Nc3nc(C)cs3)c2C#N)n1	n	n	n	n	n	76	53
COCC(=O)n1nc(-c2ccccc2)nc1NCc1ccc(F)cc1	n	n	n	x	n	n	x
Cc1cnc(NC(=O)c2cc3ccccc3o2)s1	n	n	n	n	29.7	81.1	n
Cc1nc(-c2ccccc2)sc1-c1ccn[nH]1	n	n	n	n	n	80.0	n
O=C(Nc1nncs1)c1cc2c(s1)CCC2	n	n	n	n	n	n	x
Cc1ccc(NC(=O)CN(C)CC(=O)Nc2ccccc2-c2ccccc2)cc1	n	n	n	n	n	n	x
O=[N+]([O-])c1ccc(/C=N/Nc2ncc(-c3ccccc3)cn2)cc1	n	n	n	n	n	78.5	n
O=C(/C=C/c1cccs1)Nc1nccs1	n	n	n	n	n	79.3	n
CCOC(=O)Cn1nc2sc3ccccc3n2c(=O)c1=O	n	n	n	x	x	n	x
CC(C)COC(=O)Nc1nnc(SCc2ccccc2F)s1	n	n	n	n	n	n	x
Cc1nn(-c2ccccc2)c(C)c1-c1cc(C(=O)N/N=C/c2cccnc2)[nH]n1	n	n	n	n	n	75.4	n
O=C(CCc1nnc(CCCCc2ccccc2)o1)NCCCc1cccnc1	n	n	n	n	n	n	x
CC(=O)C1=C(O)C(=O)N(CO)C1c1ccccc1F (centres undefined)	n	n	n	x	n	n	x
COC(=O)c1nn(-c2ccc(C)cc2)c2nnc(Cc3ccccc3)c(=O)n12	n	n	n	n	n	n	x
COc1cc(C(=S)N2CCCC2)cc(OC)c1O	n	n	n	n	n	n	x
COc1cccc(/C=N/NC(=O)NC2CCCCC2)c1O	n	n	n	x	x	n	x
CN(C)S(=O)(=O)c1ccc(Cl)c(NC(=O)CSc2nnnn2-c2ccc(O)cc2)c1	n	n	n	n	n	86	88
